For 16 compounds, composite z-score and z-score results are on record in PubChem BioAssay.

Molecules are shown by their SMILES. Active and inactive are the calls of the source. Unless noted, how the calls were made is not given here.

Assay [1] deals with XIP peptide (Xip251-270) binding. The assay can be described thus: small-molecule binders of XIP peptide, primary screen, biochemical, small-molecule microarray, fluorescence 635/667 nm, 0.1 µg/mL protein (AID 1182). As to conditions: fluorescent protein binding, 635 nm, higher = more signal, called active from +8 up or from −8 down.
Another assay relates to XIP peptide (Xip251-270). The assay can be described thus: small-molecule binders of XIP peptide, primary screen, biochemical, small-molecule microarray, fluorescence 635/667 nm, 0.5 µg/mL protein (AID 1183). As to conditions: small-molecule microarray binding, fluorescence 635 nm; higher = more signal.
A short description of assay [2]: Plasmodium falciparum growth inhibition, primary screen, strain 3D7, DAPI fluorescence, 100 nL (AID 1184).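 Further: parasites grown inside human red blood cells in medium with human serum.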 As to conditions: P. falciparum 3D7 growth, 3 d, higher = more signal.
The target in assay [3] is Homeobox protein Hox-A13 (Mus musculus) (UniProt Q62424). The assay can be described thus: inhibitors of HoxA13-DNA binding, primary screen, biochemical, fluorescence polarization, labeled oligonucleotide (AID 1185). As to conditions: 15 min, higher = more signal, called active from +8 up or from −8 down.
Sequence of Homeobox protein Hox-A13 (Mus musculus) (Q62424 whole entry, looked up): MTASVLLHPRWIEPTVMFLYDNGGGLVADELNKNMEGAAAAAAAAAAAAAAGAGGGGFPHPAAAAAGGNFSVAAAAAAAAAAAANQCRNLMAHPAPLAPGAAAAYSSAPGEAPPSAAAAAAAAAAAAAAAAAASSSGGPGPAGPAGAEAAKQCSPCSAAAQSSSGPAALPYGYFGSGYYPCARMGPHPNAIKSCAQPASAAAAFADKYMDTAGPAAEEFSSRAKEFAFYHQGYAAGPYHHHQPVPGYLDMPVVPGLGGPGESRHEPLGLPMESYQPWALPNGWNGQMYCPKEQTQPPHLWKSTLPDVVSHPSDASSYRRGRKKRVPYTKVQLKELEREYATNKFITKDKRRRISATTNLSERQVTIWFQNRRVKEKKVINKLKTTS
A short description of assay [4]: inhibitors of hydroxyurea-induced Chk1 phosphorylation, primary screen, imaging, HeLa, phospho-Chk1 antibody, percent positive cells (AID 1186). As to conditions: hydroxyurea-induced phospho-Chk1 immunofluorescence imaging, higher = more signal.
Assay [5] in a line: inhibitors of hydroxyurea-induced Chk1 phosphorylation, primary screen, imaging, HeLa, phospho-Chk1 nuclear intensity (AID 1187). Particulars: hydroxyurea-induced phospho-Chk1 immunofluorescence imaging, higher = more signal.

As to `O=C(O)[C@]1(Cc2ccccc2)N=C(c2ccc(OCCCO)cc2)O[C@@H]1c1ccccc1`, the composite z-score in assay [1] is -0.243 (inactive); with XIP peptide (Xip251-270) it was 0.48. Also, the z-score in assay [2] is 1.24; in assay [3] it was -4.93 (inactive); in assay [4], 0.282 (inactive); in assay [5], 0.37 (inactive).
Take `Cc1ccc(S[C@]2(C(=O)NCC(F)(F)F)CC(=O)N(Cc3ccccc3)[C@@H]2c2ccc(CO)cc2)cc1`: the composite z-score in assay [1] was 1.02 (inactive); with XIP peptide (Xip251-270), 0.5. Further, the z-score in assay [2] is -1.57; in assay [3] it was -3.77 (inactive); in assay [4], -0.336 (inactive); in assay [5] it was -0.603 (inactive).
As for `CCOC(=O)C[C@H]1[C@H](OC(=O)c2ccc(C(=O)c3ccccc3)cc2)[C@@H](NC(=O)c2ccc3ccccc3c2)c2cc(OCCCO)ccc2N1C(=O)c1ccccc1`, the composite z-score in assay [1] is 1.39 (inactive); with XIP peptide (Xip251-270), 0.444. Also, the z-score in assay [2] was 1.45; in assay [3] it was -0.683 (inactive); in assay [4], 0.451 (inactive); in assay [5] it was 0.0368 (inactive).
Consider `C=C(/C(=C/C[C@@H](OC(=O)c1ccncc1)c1ccccc1OCCO)c1cc(C(=O)OC)ccc1OC)C(C)C`, for which the figures for the composite z-score (in assay [1]; with XIP peptide (Xip251-270)) were 0.214 (inactive) and 0.596, respectively. Besides, the z-score was -2.94 in assay [2], -3.84 (inactive) in assay [3], -1.77 (inactive) in assay [4] and -1.86 (inactive) in assay [5].
On to `COc1ccc([Si](C)(C)[C@@H]2[C@@H](CCn3cc([C@H](O)c4ccccc4)nn3)O[C@]3(C(=O)N(Cc4ccc(N5CCOC5=O)cc4)c4ccccc43)[C@H]2C)cc1`, for which the results for the composite z-score (in assay [1]; in the assay with XIP peptide (Xip251-270)) were 0.0449 (inactive) and 0.823, respectively. Moreover, the z-score is -2.78 in assay [2], -3.54 (inactive) in assay [3], 0.875 (inactive) in assay [4] and 0.221 (inactive) in assay [5].
Take `C=CCNC(=O)[C@H]1[C@@H]2C(=O)O[C@@H](c3ccccc3)[C@@H](c3ccccc3)N2[C@@H](c2ccccc2OCCO)[C@]12C(=O)N(C(=O)OCCOC)c1ccc(C#CC3=CCCCC3)cc12`: the composite z-score was 0.234 (inactive) in assay [1] and 0.719 with XIP peptide (Xip251-270). Besides, the z-score was -2.12 in assay [2], 0.724 (inactive) in assay [3], 0.557 (inactive) in assay [4] and 1.47 (inactive) in assay [5].
Take `C=CCC(OC(C)=O)[C@@H]1[C@@H](N(Cc2cc3ccccc3o2)C(=O)Cc2ccc(F)cc2)c2cc(OCCCO)ccc2N1C(=O)c1ccc2ccccc2n1` (stereo partly specified): the results for the composite z-score (in assay [1]; in the assay on XIP peptide (Xip251-270)) were -0.173 (inactive) and -0.442, respectively. The z-score in assay [2] is 0.774; in assay [3], -1.55 (inactive); in assay [4], 0.702 (inactive); in assay [5], 0.636 (inactive).
`O=C1O[C@@H](c2ccccc2)[C@@H](c2ccccc2)N2[C@@H](c3ccc(O)cc3)[C@]3(C(=O)Nc4ccc(C#CC5=CCCCC5)cc43)[C@@H](C(=O)N3CCN(c4ncccn4)CC3)[C@H]12`: the composite z-score is -0.168 (inactive) in assay [1] and 0.657 with XIP peptide (Xip251-270). The z-score is -1.97 in assay [2], 0.676 (inactive) in assay [3], -0.0981 (inactive) in assay [4] and -0.0223 (inactive) in assay [5].
With `COC1(C)CN(Cc2ccccc2Br)[C@H](/C=C/c2ccccc2)[C@H](Cc2ccccc2)O1` (stereo partly specified), the composite z-score is -0.181 (inactive) in assay [1] and -0.13 in the assay with XIP peptide (Xip251-270). For the same compound, the z-score in assay [2] was 0.502; in assay [3] it was 0.471 (inactive); in assay [4] it was -1.6 (inactive); in assay [5], -2.34 (inactive).
As to `C=CCOC(=O)[C@H]1[C@@H]2C(=O)O[C@@H](c3ccccc3)[C@@H](c3ccccc3)N2[C@@H](c2ccc(OCCOC(=O)[C@H]3C[C@H]4C(=O)N[C@@H](CCCC[N+](C)(C)C)C(=O)N4[C@H]3c3cccc(OCCO)c3)cc2)[C@]12C(=O)Nc1ccc(I)cc12`, the composite z-score in assay [1] was 0.261 (inactive); in the assay with XIP peptide (Xip251-270), 0.617. Also, the z-score is -1.87 in assay [2], 1.47 (inactive) in assay [3], -0.714 (inactive) in assay [4] and -0.783 (inactive) in assay [5].
Regarding `COCCOC(=O)N1C(=O)[C@@]2(c3cc(C#CC4(O)CCCCCC4)ccc31)[C@H](C(N)=O)[C@H]1C(=O)O[C@H](c3ccccc3)[C@H](c3ccccc3)N1[C@@H]2c1ccc(O)cc1`, the composite z-score in assay [1] was 0.722 (inactive); in the assay with XIP peptide (Xip251-270), 0.503. For the same compound, the z-score in assay [2] was 0.997; in assay [3], -2.76 (inactive); in assay [4], -0.102 (inactive); in assay [5], 0.245 (inactive).
With `NCCCCCCNC(=O)[C@H]1C[C@H]2C(=O)N[C@@H](Cc3ccccc3)C(=O)N2[C@H]1c1ccc(O)cc1`, the figures for the composite z-score (in assay [1]; in the assay on XIP peptide (Xip251-270)) were -0.342 (inactive) and 0.623, respectively. Moreover, the z-score in assay [2] was 0.171; in assay [3], -3.5 (inactive); in assay [4], -0.174 (inactive); in assay [5] it was 0.592 (inactive).
`CC(C)(C)N1CC=CC23O[C@@H]4C=CCOC(=O)[C@@H]4[C@H]2C(=O)N(CCCO)[C@@H]3C1=O` (stereo partly specified): the composite z-score was -0.466 (inactive) in assay [1] and -0.825 with XIP peptide (Xip251-270). Also, the z-score in assay [2] is -1.87; in assay [3] it was -3.12 (inactive); in assay [4], -0.263 (inactive); in assay [5], -0.327 (inactive).
`CC(C)(C)OC(=O)CC[C@@]1(C(=O)O)N=C(c2ccc(OCCCO)cc2)O[C@@H]1c1ccccc1`: the composite z-score in assay [1] was 0.0877 (inactive); in the assay with XIP peptide (Xip251-270) it was 0.84. Besides, the z-score was 0.274 in assay [2], -2.94 (inactive) in assay [3], -0.0016 (inactive) in assay [4] and 0.18 (inactive) in assay [5].
`CC(C)N1CC=CC23O[C@@H]4C=CCCOC(=O)C4[C@H]2C(=O)N(CCO)[C@@H]3C1=O` (stereo partly specified): the composite z-score in assay [1] was -0.3 (inactive); in the assay on XIP peptide (Xip251-270), 0.172. In addition, the z-score in assay [2] was -0.434; in assay [3], -4.46 (inactive); in assay [4] it was -0.494 (inactive); in assay [5], -0.578 (inactive).
Take `C[C@H]1C2=C3C(CC[C@H]4C(OCc5ccc(F)cc5C(F)(F)F)OC[C@](C)([C@@H]34)N(C(=O)OC(C)(C)C)C2)C2COC(=O)OCC21` (stereo partly specified): the values for the composite z-score (in assay [1]; in the assay on XIP peptide (Xip251-270)) were 0.172 (inactive) and 0.551, respectively. The z-score in assay [2] is -0.121; in assay [3], -3.49 (inactive); in assay [4], 0.671 (inactive); in assay [5], 0.439 (inactive).
